# According to PubChem BioAssay (NCATS):
# Results filed as inconclusive are left out. Calls of active or inactive are those of the source. Unless noted, the call rests on the fitted dose curve; in most records, active means well fitted curve in either direction with a large enough effect (not every such curve was filed as active); inconclusive means small, poorly fitted or top-dose-only effect, or another doubt; inactive means flat fitted curve, though single readings scatter.
# Key:
# [1] = molecular target: Lysosomal acid glucosylceramidase (Homo sapiens) (UniProt P04062); experiment: Glucocerebrosidase-p2 (AID 348; in the data active means potency below about 10 µM; further: potency means the concentration at half of the fitted maximal effect); conditions: purified GBA, blue fluorogenic substrate, 40 min
# Procedure, shortened: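 Normal human glucocerebrosidase (0.2 nM) with blue fluorogenic substrate (80 uM final) in citrate/phosphate pH 5.9 with 10mM sodium taurocholate, 0.01% tween-20; 40 min RT, NaOH/glycine stop; fluorescence Ex 365/Em 440; AC50 from a titration from 0.6 nM upwards.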
# [2] = AP1 Signaling Pathway (AID 357); conditions: ME-180 AP-1-bla reporter, EGF-induced, beta-lactamase ratio, 5 h; at 7.69 µM (top of the series) unless noted; further: on the % scale 0 is the no-effect control and ±100 the full control effect
# Procedure, shortened: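 AP-1-bla ME-180 cells with beta-lactamase reporter under AP-1 response element, stimulated with EC50 EGF; compounds titrated, 5 hours at 37 degrees Celsius. CCF4 read at 460/530 nm ratio; positive and negative modulators judged by AC50.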
# [3] = NFAT Signaling Pathway (AID 444); conditions: Jurkat NFAT-bla M1, carbachol, beta-lactamase ratio, 5 h; at 7.69 µM (top of the series) unless noted;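 further: carbachol stimulus at about its EC50 of 1 µM final; on the % scale 0 is the no-effect control and ±100 the full control effect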
# Procedure, shortened: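 Jurkat cells carrying an NFAT-driven β-lactamase reporter and co-transfected muscarinic M1 receptor were treated with compound plus carbachol (1 uM final, an EC50 level) for 5 h at 37 °C. CCF4 loading followed for 1 h at RT; 460/530 nm ratio gave %activity.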
# [4] = Stat Signaling Pathway (AID 446); conditions: ME-180 SIE beta-lactamase reporter, IL-6 stimulated, 5 h; at 7.69 µM (top of the series) unless noted;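 further: ME-180 cervical cancer cells given 40 pM IL-6 alongside compound; SIE-controlled beta-lactamase reporter measured as 460/530 nm FRET emission ratio; on the % scale 0 is the no-effect control and ±100 the full control effect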
# Procedure, shortened: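 FRET read-out (405 nm excitation, 460/530 nm emission) of a beta-lactamase reporter under a STAT-inducible element in ME-180 cervical carcinoma cells. Cells with compound receive 40 pM IL-6 for 5 h. Values are normalised to AC90 stimulation and AC90 JAK-inhibitor controls.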
# [5] = molecular target: Glucocorticoid receptor (Homo sapiens) (UniProt P04150); experiment: GR-EFC Redistribution (AID 451; calls by dose curve; further: potency means the concentration at half of the fitted maximal effect); conditions: CHO-K1 GR-EFC translocation, beta-gal luminescence, 2 h
# Procedure, shortened: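 CHO-K1 cells stably expressing nuclear-localized β-gal enzyme acceptor and GR fused C-terminally to the enzyme donor fragment; ligand-driven nuclear translocation restores β-gal by complementation. Compounds titrated up to 46 uM final, 2 h at 37 °C; luminescence read.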
# [6] = molecular target: Mitogen-activated protein kinase 10 (Mus musculus) (UniProt Q61831); experiment: JNK3 AlphaScreen Assay (AID 530); conditions: JNK3 lysate, c-Jun phosphorylation; series mostly up to 57.1 µM;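 further: kinase came from lysate of stimulated human HepG2 cells; signal reports phosphorylation of biotinylated GST-cJun 1-79 at Ser73 with 10 µM ATP; on the % scale 0 is the no-effect control and ±100 the full control effect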
# Procedure, shortened: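 Biotinylated GST-cJun(1-79) served as substrate for JNK3 in HepG2 lysates stimulated with IL-1beta and TNF-alpha. ATP was 10 uM final, pH 7.6. Ser73 phosphorylation was quantified by AlphaScreen (680 nm excitation).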
# [7] = qHTS Assay for Lipid Storage Modulators (AID 1519; calls by dose curve); conditions: Drosophila S3 cells, BODIPY lipid droplet/cell ratio, laser cytometry, cells loaded with oleic acid; for activity change, negative = inhibition: at 57.5 µM (top of the series)
# Procedure, shortened: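 Cells seeded at 5,000 per well were treated with compounds over a concentration series and loaded with oleic acid (400 uM, as added). Lipid droplet fluorescence (488 nm excitation, 500-530 nm channel) was read by laser-scanning cytometry and normalized to 20 uM Triacsin C.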
# [8] = Primary qHTS for small molecule stabilizers of the endoplasmic reticulum resident proteome: Secreted ER Calcium Modulated Protein (SERCaMP) assay (AID 1508630; active means well fitted curve in the direction sought with a large enough effect; an effect the other way counts as inactive or inconclusive; further: on the % scale 0 is the no-effect control and ±100 the full control effect); conditions: SH-SY5Y GLuc-SERCaMP (Gaussia luciferase released on ER calcium loss) secretion, thapsigargin, luminescence; series mostly up to 38.4 µM
# Procedure, shortened: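 The SH-SY5Y reporter protocol was run at 3 concentrations up to 38.3 uM (primary) or 11 concentrations (follow-up): 16 h compound, 100 nM thapsigargin for 4 h, then extracellular luciferase luminescence.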
# [9] = molecular target: Glucocorticoid receptor (Homo sapiens) (UniProt P04150); experiment: GR-GFP Redistribution (AID 450;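 active means compounds whose dose series gives a full or clear partial fitted curve of increased nuclear translocation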; further: potency means the concentration at half of the fitted maximal effect); conditions: U2OS GR-GFP nuclear translocation, laser cytometry, 2 h
# [10] = molecular target: 3',5'-cyclic-AMP phosphodiesterase 4B (Homo sapiens) (UniProt Q07343); experiment: qHTS Assay for Inhibitors of PDE-IV (AID 607; active means well fitted activation curve with a large enough effect in the main read-out, with a control signal flat, not every such curve was filed as active; further: % of control where 0% means no effect); conditions: HEK293 ACTOne CNG channel cells, membrane potential fluorescence; series mostly up to 22.9 µM
# Procedure, shortened: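 Cell-based read-out of cAMP via a modified cyclic nucleotide-gated channel and membrane potential dye (535/590 nm) in HEK293 cells expressing PDE4 endogenously. Compounds tested up to 22.9 uM final; 100 uM RO 20-1724 reference.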
# [11] = Confirmation and Secondary Assay for Modulators of Hemoglobin Beta Chain Splicing at IVS2 705 locus (AID 930; active means well fitted curve in the direction sought with a large enough effect; an effect the other way counts as inactive or inconclusive;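 further: HeLa cells stably expressing the EGFP-705 splicing reporter; GFP fluorescence per well restored by corrected splicing of the IVS2-705 intron in EGFP; % of control where 0% means no effect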); conditions: HeLa EGFP-705 splicing reporter, GFP fluorescence, 48 h; series mostly up to 38.3 µM
# Procedure, shortened: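 Assay measures total GFP intensity per well in HeLa EGFP-705 cells after 2 days with compound; mis-splicing normally truncates EGFP, so fluorescence indicates corrected splicing.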
# [12] = molecular target: Ubiquitin carboxyl-terminal hydrolase 1 (Homo sapiens) (UniProt O94782); experiment: Inhibitors of USP1/UAF1: Pilot qHTS (AID 504865; active means well fitted curve in the direction sought with a large enough effect; an effect the other way counts as inactive or inconclusive;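 further: rhodamine fluorescence freed from ubiquitin-rhodamine substrate followed over time; top concentration of the series differs between compounds; on the % scale 0 is the no-effect control and ±100 the full control effect; nearly all actives have a fitted effect of over 35% in size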); conditions: purified USP1/UAF1, Ub-rhodamine cleavage fluorescence; series mostly up to 54.9 µM
# Procedure, shortened: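 In 50mM HEPES pH 7.8 containing 0.5mM EDTA, 1mM TCEP, 0.1 mg/ml BSA and 0.01% Tween-20, 1nM USP1/UAF1 is exposed to compound for 15 min, then Ub-Rho (150nM final) is added and fluorescence is read over time.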
# [13] = molecular target: Cytochrome P450 3A4 (Homo sapiens) (UniProt P08684); experiment: qHTS Assay for Activators of Cytochrome P450 3A4 (AID 885; active means well fitted curve in the direction sought with a large enough effect; an effect the other way counts as inactive or inconclusive; further: nearly all actives have a fitted effect of over 65% in size); conditions: recombinant CYP3A4, Luciferin-PPXE luminescence, 60 min; series mostly up to 57.1 µM
# Procedure, shortened: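 Luminescent readout of luciferin formed from 25 uM Luciferin-PPXE (KM level) by 20 nM CYP3A4 in 200 mM KPO4, with 60 min NADPH-driven reaction at room temperature after 10 min compound exposure. Ketoconazole (57 uM) defined 100% inhibition.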
# [14] = molecular target: Cytochrome P450 1A2 (Homo sapiens) (UniProt P05177); experiment: p450-cyp1a2 (AID 410; calls by dose curve;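 further: -100% = full effect of reference inhibitor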); conditions: recombinant CYP1A2, luciferin-ME demethylation, luminescence; series mostly up to 57 µM
# Procedure, shortened: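 20nM CYP1A2, 100uM Luciferin-ME (=Km), 100mM KPO4; cpd 10 min RT; +NADPH regen, 60 min RT; stop/detect 20 min; luminescence. Normalized to furafylline 57 uM = full inhibition.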
# [15] = molecular target: Cytochrome P450 2D6 (Homo sapiens) (UniProt P10635); experiment: qHTS Assay for Inhibitors and Substrates of Cytochrome P450 2D6 (AID 891; active means well fitted curve in the direction sought with a large enough effect; an effect the other way counts as inactive or inconclusive; further: potency means the concentration at half of the fitted maximal effect; nearly all actives have a fitted effect of over 60% in size); conditions: recombinant CYP2D6, luciferin-ME EGE luminescence; series mostly up to 57.1 µM
# Procedure, shortened: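 Luminescent read-out of luciferin formed by 5 nM human CYP2D6 demethylating 30 uM Luciferin-ME EGE (Km level) over 60 min at room temperature after NADPH regeneration addition. Data normalized to full inhibition by 1.43 uM quinidine.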
# [16] = Confirmation and Secondary Assay for Modulators of Hemoglobin Beta Chain Splicing at IVS2 654 locus (AID 910; active means well fitted curve in the direction sought with a large enough effect; an effect the other way counts as inactive or inconclusive;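 further: per-well total GFP intensity by laser scanning cytometry after 2-day treatment; % of control where 0% means no effect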); conditions: HeLa EGFP-654 splicing reporter, GFP fluorescence, 48 h; series mostly up to 38.3 µM
# Procedure, shortened: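 HeLa cells stably carrying EGFP interrupted by mutant beta-globin IVS2-654 intron (CMV-driven) were treated with compound for 2 days at 37C; corrected splicing was scored as total peak GFP intensity per well (488 nm excitation, 500-520 nm emission).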
# [17] = molecular target: Cytochrome P450 3A4 (Homo sapiens) (UniProt P08684); experiment: qHTS Assay for Inhibitors and Substrates of Cytochrome P450 3A4 (AID 884; active means well fitted curve in the direction sought with a large enough effect; an effect the other way counts as inactive or inconclusive; further: potency means the concentration at half of the fitted maximal effect; nearly all actives have a fitted effect of over 50% in size); conditions: recombinant CYP3A4, Luciferin-PPXE luminescence; series mostly up to 57.1 µM
# Procedure, shortened: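 Luminescent readout of luciferin produced by CYP3A4 (20 nM) dealkylation of Luciferin-PPXE, 25 uM (its KM). NADPH-driven reaction ran 60 min at RT after 10 min compound preincubation; data scaled to 57 uM ketoconazole as 100% inhibition.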
# [18] = qHTS Assay for Identification of Small Molecule Agonists for Hypoxia Response Element Signaling Pathway (AID 914; active means well fitted activation curve with a large enough effect in the signal ratio, with a control signal flat, not every such curve was filed as active; the % refers to the signal ratio; further: % of control where 0% means no effect); conditions: ME-180 (cervical carcinoma) HRE-bla reporter, beta-lactamase ratio, CoCl2, 17 h; activation: stronger effect = higher value
# Procedure, shortened: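 Compounds in a titration series were added to ME-180 reporter cells alongside an EC50 level of CoCl2. After 17 hours, beta-lactamase activity was read as the 460nm/530nm emission ratio of CCF4, giving AC50 values.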
# [19] = measured here: cell count channel max response
# [20] = measured here: lipid channel max response
# Chain of 3',5'-cyclic-AMP phosphodiesterase 4B (Homo sapiens) (Q07343 whole entry, looked up): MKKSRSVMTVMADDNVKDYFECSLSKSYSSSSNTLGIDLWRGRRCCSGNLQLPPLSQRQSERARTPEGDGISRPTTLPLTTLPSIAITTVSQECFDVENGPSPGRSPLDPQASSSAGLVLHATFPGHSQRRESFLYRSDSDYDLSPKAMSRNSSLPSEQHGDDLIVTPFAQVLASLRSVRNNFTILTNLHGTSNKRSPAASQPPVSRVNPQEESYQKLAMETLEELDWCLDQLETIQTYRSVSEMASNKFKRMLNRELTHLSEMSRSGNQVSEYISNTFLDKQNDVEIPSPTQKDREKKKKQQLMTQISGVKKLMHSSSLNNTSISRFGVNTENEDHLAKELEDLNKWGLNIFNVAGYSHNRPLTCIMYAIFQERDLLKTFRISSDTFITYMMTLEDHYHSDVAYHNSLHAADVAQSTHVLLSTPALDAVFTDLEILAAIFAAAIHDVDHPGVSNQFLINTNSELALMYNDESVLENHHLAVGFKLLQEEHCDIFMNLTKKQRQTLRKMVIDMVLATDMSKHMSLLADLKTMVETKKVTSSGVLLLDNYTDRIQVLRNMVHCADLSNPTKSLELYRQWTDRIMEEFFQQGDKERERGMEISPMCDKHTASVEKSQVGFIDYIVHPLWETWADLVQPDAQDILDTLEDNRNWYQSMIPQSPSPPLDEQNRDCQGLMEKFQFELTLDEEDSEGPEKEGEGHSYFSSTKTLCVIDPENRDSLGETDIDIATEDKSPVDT
# Chain of Cytochrome P450 3A4 (Homo sapiens) (P08684 whole entry, looked up): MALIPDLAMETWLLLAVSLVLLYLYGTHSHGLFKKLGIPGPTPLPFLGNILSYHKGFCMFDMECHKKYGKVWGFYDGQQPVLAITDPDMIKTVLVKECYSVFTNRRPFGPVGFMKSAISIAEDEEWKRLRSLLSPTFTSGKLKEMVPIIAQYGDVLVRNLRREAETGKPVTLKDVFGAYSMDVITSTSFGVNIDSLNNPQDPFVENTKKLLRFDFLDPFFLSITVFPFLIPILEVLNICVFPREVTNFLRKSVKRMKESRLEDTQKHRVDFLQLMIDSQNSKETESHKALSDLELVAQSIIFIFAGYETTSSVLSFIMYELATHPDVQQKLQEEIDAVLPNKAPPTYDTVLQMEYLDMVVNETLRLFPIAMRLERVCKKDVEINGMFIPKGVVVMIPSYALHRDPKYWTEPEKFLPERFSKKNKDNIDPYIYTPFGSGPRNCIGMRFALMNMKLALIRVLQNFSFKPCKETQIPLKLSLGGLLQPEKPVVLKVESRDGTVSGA
# Chain of Ubiquitin carboxyl-terminal hydrolase 1 (Homo sapiens) (O94782 whole entry, looked up): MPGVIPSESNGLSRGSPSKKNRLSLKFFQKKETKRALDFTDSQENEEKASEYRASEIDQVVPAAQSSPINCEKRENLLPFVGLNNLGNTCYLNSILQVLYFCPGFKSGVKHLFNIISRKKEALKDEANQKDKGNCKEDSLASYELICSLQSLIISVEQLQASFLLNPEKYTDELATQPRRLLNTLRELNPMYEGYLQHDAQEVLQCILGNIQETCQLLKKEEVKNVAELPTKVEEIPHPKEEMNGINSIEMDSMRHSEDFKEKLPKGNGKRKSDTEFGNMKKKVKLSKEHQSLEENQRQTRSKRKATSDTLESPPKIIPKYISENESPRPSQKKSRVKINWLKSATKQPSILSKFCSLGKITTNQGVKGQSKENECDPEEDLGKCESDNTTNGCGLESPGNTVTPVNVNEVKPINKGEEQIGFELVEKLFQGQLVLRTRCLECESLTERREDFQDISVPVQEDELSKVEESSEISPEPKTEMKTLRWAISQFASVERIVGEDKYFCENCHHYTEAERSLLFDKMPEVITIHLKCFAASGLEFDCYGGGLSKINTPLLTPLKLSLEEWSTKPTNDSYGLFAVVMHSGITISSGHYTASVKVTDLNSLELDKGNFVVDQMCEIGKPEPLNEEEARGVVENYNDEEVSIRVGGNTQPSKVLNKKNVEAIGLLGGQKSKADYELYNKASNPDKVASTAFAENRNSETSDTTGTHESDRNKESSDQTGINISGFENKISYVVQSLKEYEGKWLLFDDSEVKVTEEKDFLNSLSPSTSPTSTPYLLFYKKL
# Chain of Glucocorticoid receptor (Homo sapiens) (P04150 whole entry, looked up, the tested form may be a part): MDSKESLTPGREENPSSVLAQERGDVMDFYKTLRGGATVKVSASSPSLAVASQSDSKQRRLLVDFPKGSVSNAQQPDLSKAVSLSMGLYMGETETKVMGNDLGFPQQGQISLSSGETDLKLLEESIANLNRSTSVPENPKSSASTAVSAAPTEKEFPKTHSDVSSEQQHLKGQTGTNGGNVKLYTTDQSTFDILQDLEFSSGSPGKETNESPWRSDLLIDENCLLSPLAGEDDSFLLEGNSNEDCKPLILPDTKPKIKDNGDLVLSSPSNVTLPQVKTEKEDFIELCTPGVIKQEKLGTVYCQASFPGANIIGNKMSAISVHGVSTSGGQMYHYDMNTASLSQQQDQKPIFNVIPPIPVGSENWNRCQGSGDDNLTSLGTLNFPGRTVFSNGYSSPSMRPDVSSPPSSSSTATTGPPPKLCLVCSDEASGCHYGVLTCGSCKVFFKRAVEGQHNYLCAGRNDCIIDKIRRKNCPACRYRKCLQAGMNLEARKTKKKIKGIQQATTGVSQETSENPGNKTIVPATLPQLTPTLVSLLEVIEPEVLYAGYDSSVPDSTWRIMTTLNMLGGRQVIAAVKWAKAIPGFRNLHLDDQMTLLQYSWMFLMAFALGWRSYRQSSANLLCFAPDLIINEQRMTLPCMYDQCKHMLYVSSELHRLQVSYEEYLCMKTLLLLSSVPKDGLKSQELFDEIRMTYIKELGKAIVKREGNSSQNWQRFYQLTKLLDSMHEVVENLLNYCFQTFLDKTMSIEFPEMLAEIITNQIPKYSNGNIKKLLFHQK
# Chain of Lysosomal acid glucosylceramidase (Homo sapiens) (P04062 whole entry, looked up): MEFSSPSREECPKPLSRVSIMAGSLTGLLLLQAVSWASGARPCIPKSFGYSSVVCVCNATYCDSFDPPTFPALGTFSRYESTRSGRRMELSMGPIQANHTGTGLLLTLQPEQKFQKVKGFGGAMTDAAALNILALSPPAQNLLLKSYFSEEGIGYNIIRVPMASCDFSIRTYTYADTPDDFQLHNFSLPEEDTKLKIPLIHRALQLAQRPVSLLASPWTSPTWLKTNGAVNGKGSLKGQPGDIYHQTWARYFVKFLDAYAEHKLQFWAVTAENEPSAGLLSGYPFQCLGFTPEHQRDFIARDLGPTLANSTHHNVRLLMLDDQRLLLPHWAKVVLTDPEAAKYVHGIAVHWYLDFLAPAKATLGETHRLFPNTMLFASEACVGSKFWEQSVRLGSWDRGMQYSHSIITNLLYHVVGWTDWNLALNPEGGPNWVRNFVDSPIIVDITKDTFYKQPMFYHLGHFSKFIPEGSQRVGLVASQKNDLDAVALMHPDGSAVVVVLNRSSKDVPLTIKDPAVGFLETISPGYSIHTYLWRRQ
# Chain of Cytochrome P450 2D6 (Homo sapiens) (P10635 whole entry, looked up): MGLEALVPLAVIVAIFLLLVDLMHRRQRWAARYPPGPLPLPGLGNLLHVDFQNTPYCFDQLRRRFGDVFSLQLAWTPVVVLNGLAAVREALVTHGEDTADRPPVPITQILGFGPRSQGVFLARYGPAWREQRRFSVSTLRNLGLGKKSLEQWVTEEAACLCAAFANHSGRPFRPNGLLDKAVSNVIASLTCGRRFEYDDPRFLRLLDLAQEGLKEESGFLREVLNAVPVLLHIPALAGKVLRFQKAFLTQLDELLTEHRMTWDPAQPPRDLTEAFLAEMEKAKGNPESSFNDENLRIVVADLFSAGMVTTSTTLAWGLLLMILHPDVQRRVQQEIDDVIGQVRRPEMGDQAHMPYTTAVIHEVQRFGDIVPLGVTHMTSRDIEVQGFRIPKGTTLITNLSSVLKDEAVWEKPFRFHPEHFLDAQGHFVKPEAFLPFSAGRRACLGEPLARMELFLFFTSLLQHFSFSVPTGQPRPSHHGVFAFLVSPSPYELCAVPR
# Chain of Cytochrome P450 1A2 (Homo sapiens) (P05177 whole entry, looked up): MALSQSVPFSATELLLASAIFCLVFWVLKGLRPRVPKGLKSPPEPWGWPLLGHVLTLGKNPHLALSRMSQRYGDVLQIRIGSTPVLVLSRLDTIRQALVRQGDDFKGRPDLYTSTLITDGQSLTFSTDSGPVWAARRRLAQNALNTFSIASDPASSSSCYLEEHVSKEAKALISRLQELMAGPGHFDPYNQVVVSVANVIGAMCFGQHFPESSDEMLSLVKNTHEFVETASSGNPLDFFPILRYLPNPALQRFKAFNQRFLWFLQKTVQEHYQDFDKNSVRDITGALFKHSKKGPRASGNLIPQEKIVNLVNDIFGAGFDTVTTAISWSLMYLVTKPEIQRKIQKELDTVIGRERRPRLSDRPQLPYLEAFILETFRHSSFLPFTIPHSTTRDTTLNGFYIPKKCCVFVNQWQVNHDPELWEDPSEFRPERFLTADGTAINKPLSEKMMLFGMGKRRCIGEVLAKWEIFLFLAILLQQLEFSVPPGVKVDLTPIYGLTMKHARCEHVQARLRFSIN
Structure (SMILES),Potency [1],"activity change, negative = inhibition [2]","activity change, negative = inhibition [3]","activity, negative = inhibition [4]",Potency [5],Potency [6],"activity change, negative = inhibition [7]","max response [7, 19]","max response [7, 20]",outcome [8],Potency [9],Potency [10],outcome [11],Potency [12],Potency [13],Potency [14],Potency [15],Potency [16],Potency [17],activation [18]
O=C(c1ccncc1)N1CCC[C@@]2(CCN(C(c3ccccc3)c3ccccc3)C2)C1,> 11.4 µM (inactive),-4.57% (inactive),17.1% (inactive),0.76% (inactive),> 46 µM (inactive),inactive,-4.39% (inactive),-3.62%,-3.76%,inactive,–,–,–,–,–,–,–,–,–,–
Cc1ccccc1-c1cc(-n2ccnc2)ncn1,> 11.4 µM (inactive),-7.76% (inactive),-6.87% (inactive),15.7% (inactive),> 46 µM (inactive),inactive,9.66% (inactive),7.52%,17.5%,inactive,> 46 µM (inactive),inactive,inactive,inactive,–,–,–,–,–,–
COc1ccc(-n2c(=O)cnc3cnc(Nc4ccccc4)nc32)cc1,> 11.4 µM (inactive),-13.4% (inactive),5.4% (inactive),-1.48% (inactive),> 46 µM (inactive),inactive,7.14% (inactive),8.28%,18.1%,inactive,> 9.22 µM (inactive),–,–,–,–,–,–,–,–,–
Cc1ccccc1-c1cncnc1NC1CCNCC1,> 11.4 µM (inactive),11.7% (inactive),-1.26% (inactive),20.9% (inactive),> 46 µM (inactive),inactive,3.19% (inactive),12.9%,16%,inactive,> 46 µM (inactive),inactive,inactive,inactive,inactive,–,–,–,–,–
CCNc1ncc2ncc(=O)n(C)c2n1,> 11.4 µM (inactive),3.09% (inactive),-4.43% (inactive),-6.09% (inactive),> 46 µM (inactive),inactive,5.71% (inactive),10.2%,17.6%,inactive,> 9.22 µM (inactive),inactive,–,–,–,–,–,–,–,–
CS(=O)(=O)N1CCC2(CCN(c3ccccn3)CC2)CC1,> 11.4 µM (inactive),-5.04% (inactive),-12.8% (inactive),-2.94% (inactive),> 46 µM (inactive),inactive,6.49% (inactive),5.01%,13.9%,inactive,–,inactive,–,–,–,–,–,–,–,–
COc1ccccc1CN1CCCC2(CCN(C(=O)c3cnccn3)CC2)C1,> 11.4 µM (inactive),4.14% (inactive),–,–,> 46 µM (inactive),inactive,3.91% (inactive),-6.38%,0.432%,inactive,–,inactive,–,–,inactive,inactive,3.98 µM (active),–,–,–
Cc1cccc(CNc2ncnc3ccc(-c4ccccc4C#N)cc23)c1,> 11.4 µM (inactive),-28.4% (inactive),12.9% (inactive),-7.62% (inactive),> 46 µM (inactive),inactive,0.748% (inactive),4.98%,4.86%,inactive,> 46 µM (inactive),–,inactive,–,–,–,–,inactive,–,–
CC(=O)N1CCC[C@@]2(CCN(C(c3ccccc3)c3ccccc3)C2)C1,> 11.4 µM (inactive),-0.322% (inactive),3.9% (inactive),-10.9% (inactive),> 46 µM (inactive),inactive,-4.88% (inactive),-3.73%,-8.87%,inactive,–,inactive,–,–,–,–,–,–,–,–
Cc1cccc(CNc2cc(-c3ccoc3)ncn2)c1,> 11.4 µM (inactive),-15.6% (inactive),12% (inactive),-3.91% (inactive),> 46 µM (inactive),inactive,5.52% (inactive),-1.87%,6.63%,inactive,> 46 µM (inactive),inactive,inactive,–,inactive,–,–,inactive,7.94 µM (active),–
CN(C)Cc1ccccc1-c1cc(N(C)C)ncn1,> 11.4 µM (inactive),-1.87% (inactive),-11.7% (inactive),7.42% (inactive),> 46 µM (inactive),inactive,5.84% (inactive),8.47%,12%,inactive,> 46 µM (inactive),inactive,inactive,inactive,–,–,1.26 µM (active),–,–,5.79% (inactive)
O=c1c(-c2cc(F)cc(F)c2)nc2cncnc2n1Cc1ccc(F)cc1,> 11.4 µM (inactive),-2.14% (inactive),-15.1% (inactive),-0.133% (inactive),> 46 µM (inactive),inactive,-8.57% (inactive),-5.87%,-11%,inactive,> 9.22 µM (inactive),inactive,–,–,inactive,–,–,–,–,–
COc1ccc(NC(=O)N2CC[C@@]3(CCCN(C(=O)c4ccco4)C3)C2)cc1,> 11.4 µM (inactive),-13.2% (inactive),-7.9% (inactive),13.8% (inactive),> 46 µM (inactive),inactive,2.86% (inactive),9.78%,12.5%,inactive,–,inactive,–,–,–,–,–,–,–,–
